Assay outcomes deposited in PubChem BioAssay by several laboratories.
This is a sample that favours compounds with a hit; in the whole collection about 22% have one here.
CYP2C9 act = human CYP2C9 activators, primary screen, biochemical, luminescence | activation factor at 5 µM | recombinant CYP2C9, luciferin-H conversion; hits give high values; factor 1 = untreated enzyme, 0 = blocked | actives 1.4% (n = 96,000) | AID 1024, 2008 | Cytochrome P450 2C9 (Homo sapiens), P11712;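 active = activation factor of 2 or more for CYP2C9 at a 5 µM dose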;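 note: 0 = sulfaphenazole-blocked wells and 1 = vehicle-only wells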
CYP2C19 act = human CYP2C19 activators, primary screen, biochemical, luminescence. AID 1025, 2008. recombinant CYP2C19, luciferin-H EGE luminescence; hits give high values; 0 = fully inhibited enzyme, 1 = untreated enzyme. 96,000 tested, under 10 active. activation factor at 5 µM;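 active = activation factor of at least 2 at 5 µM in the primary screen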;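 note: 0 = wells with 2.5 mM tranylcypromine and 1 = vehicle-only wells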
Target sequence (P33261 whole entry, looked up): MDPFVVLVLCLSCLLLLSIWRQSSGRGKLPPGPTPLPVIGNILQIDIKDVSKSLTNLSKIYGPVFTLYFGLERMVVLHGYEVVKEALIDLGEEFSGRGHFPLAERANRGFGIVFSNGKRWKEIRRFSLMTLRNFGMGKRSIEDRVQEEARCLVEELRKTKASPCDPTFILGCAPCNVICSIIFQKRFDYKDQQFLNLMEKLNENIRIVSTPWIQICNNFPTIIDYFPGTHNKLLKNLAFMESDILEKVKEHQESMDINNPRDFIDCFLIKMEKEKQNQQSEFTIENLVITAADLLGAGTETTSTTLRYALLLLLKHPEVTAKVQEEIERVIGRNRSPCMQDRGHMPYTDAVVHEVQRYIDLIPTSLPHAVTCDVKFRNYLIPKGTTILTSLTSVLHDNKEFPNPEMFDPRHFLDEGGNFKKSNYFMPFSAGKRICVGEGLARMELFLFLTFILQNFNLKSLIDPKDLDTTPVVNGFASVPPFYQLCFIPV
CYP2C19 inh = blockers of cytochrome P450 2C19 activity – biochemical, luminescence, ADME assay, primary screen. inhibition, % at 5 µM. CYP2C19 Supersomes, luciferin-H EGE luminescence, 30 min. actives 21% (n = 96,000). P33261. AID 778, 2007;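 active = CYP2C19 inhibition above a set limit at 5 µM in the primary screen, cut at about 50% in these data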;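 note: plate controls were negative control wells for no effect and 2.5 mM tranylcypromine positive control for full effect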
CYP2C9 inhib = blockers of cytochrome P450 2C9 activity – biochemical, luminescence, ADME assay, primary screen | CYP2C9 Supersomes, luciferin-H conversion | inhibition, % at 5 µM | actives 20% (n = 96,000) | P11712;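 active = blocking of liver enzyme CYP2C9 beyond about 50% at 5 µM, limit read from the data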
Measles CPE = compounds protecting cells from measles virus cytopathic effect, primary screen, measles RdRp inhibitor project, single point, MLSMR library, absorbance; actives 1.5% (n = 140,000); Measles virus-infected cells, CPE protection; protection (pct of control), % at 4 µM; AID 841, 2007; in the data active = protection mostly above about 24%, no sharp cut-off; inactive = mostly below about 26%
Active calls of the source: *; . = not tested or not shown.

SMILES	CYP2C9 act	CYP2C19 act	CYP2C19 inh	CYP2C9 inhib	Measles CPE
COc1cc(Cl)c(S(=O)(=O)NCc2ccccn2)cc1Cl	1.3	0.2	81*	-31	1
C=CCOc1ccc(Oc2cc(C)nc(SC)n2)nn1	.	.	.	.	5
Cc1ccccc1Cn1nc(C)c(NC(=O)/C=C/c2cnn(C)c2C)c1C	.	.	.	.	13
O=C(c1cc(-c2ccco2)on1)N1CCCc2ccccc21	2.5*	0.8	20	-155	9
c1ccc(Cc2ccc(OCCn3cncn3)cc2)cc1	0	0	97*	98*	15
O=C(c1ccccc1)N1CCCCC(Sc2nnnn2-c2ccccc2)C1=O (stereo not drawn)	.	.	.	.	2
O=C(O)[C@H]1CCCC[C@H]1C(=O)NCCc1ccccc1	1	1	-1	4	2
CC(=O)N1N=C(c2cccc([N+](=O)[O-])c2)OC1c1ccc(Cl)cc1Cl (stereo not drawn)	0.2	0.3	73*	78*	22
CC1CC(C)CN(CCCNC(=O)c2csc3c2CCCC3)C1 (stereo not drawn)	0.9	0.8	24	14	1
CCS(=O)(=O)N1CCN(c2ccc(C(=O)NC3C4CC5CC(C4)CC3C5)cc2[N+](=O)[O-])CC1 (stereo not drawn)	.	.	.	.	8
O=C1CCN(Cc2nnnn2CC2CCCO2)c2ccccc2N1 (stereo not drawn)	1.1	1.1	-10	-9	4
Cc1ccc(C(=O)NC2c3ccccc3-c3ccccc32)cc1	.	.	.	.	9
Nc1c(S(=O)(=O)c2cccs2)c2nc3ccccc3nc2n1CCc1ccccc1	0.4	0.4	58*	58*	.
C/C(CC(C)(C)C1CCCCC1)=N\NC(N)=S	0.7	0.1	93*	35	0
CCOC(=O)C1C(=O)NC(c2ccccc2)=NC1c1ccc(C(C)C)cc1 (stereo not drawn)	1	0.8	20	1	7
COc1cc2c(cc1OC)C(=O)CC(C)S2 (stereo not drawn)	1.2	1	1	-24	6
COC(=O)Cn1c(=NC(=O)CSC(C)=O)sc2ccccc21	0.5	1.1	-5	50	8
COC(=O)c1cc(C#N)c(Oc2ccccc2OC)nc1C	0.5	0.3	72*	52*	6
COC(=O)c1ccc(CN(C)S(=O)(=O)c2ccc(C)cc2)o1	0.4	0.1	91*	58*	25
C=CCn1c(SCc2nc(N)nc(N(C)C)n2)nnc1-c1cccnc1	0.8	0.5	49	15	36*
COc1ccccc1NC(=O)C1=C(C)NC(SCC(=O)c2ccc(C)cc2)=C(C#N)C1c1ccco1 (stereo not drawn)	0.1	0.2	84*	90*	8
COCC(C)NC(=O)c1ccccc1[N+](=O)[O-] (stereo not drawn)	.	.	.	.	1
O=S(=O)(Nc1ccccc1F)c1ccc2nsnc2c1	0.6	0.4	63*	38	18
Cc1ccc2oc(=O)cc(CN3CCOCC3)c2c1	1.1	1	1	-7	2
CCOc1ccc(N(C(=O)Nc2ccccc2)C2=NCCC2)cc1	0.6	1	1	36	7
OC(c1ccc(Cl)cc1Cl)C(Cc1cccnc1)n1cncn1 (stereo not drawn)	0.9	0.1	86*	9	14
CCn1cc(C(=O)NCc2ccco2)c(=O)c2cc(S(=O)(=O)N3CC(C)CC(C)C3)ccc21 (stereo not drawn)	0.4	0.9	9	58*	.
CC1(c2ccccc2)NC(=O)N(CCOc2ccccc2)C1=O (stereo not drawn)	1	0.3	65*	-1	14
O=S(=O)(NCc1ccc2c(c1)OCO2)c1ccc2c(c1)oc1ccccc12	0.8	1	-1	23	4
Cc1nn(C(=O)c2cc3sccc3[nH]2)c(C)c1C	1.1	1.1	-11	-6	35
